# Shown are actives, neighbours in structure and some others; about 2.7% of the full set was active somewhere.
# ALOX12 inh = blocks human arachidonate 12S-lipoxygenase; P18054; AID 1671190; hit rate 1.1% among 580,000; purified 12hLO, xylenol orange hydroperoxide absorbance; Potency, µM (highest dose often 108 µM), for the others: at the top dose activity change, negative = inhibition, actives largely listed as inhibitors; note: potency is the fitted concentration of half-maximal effect; % is set by controls: 0 for no effect and ±100 for the full control effect
# Target sequence (P18054 whole entry, looked up): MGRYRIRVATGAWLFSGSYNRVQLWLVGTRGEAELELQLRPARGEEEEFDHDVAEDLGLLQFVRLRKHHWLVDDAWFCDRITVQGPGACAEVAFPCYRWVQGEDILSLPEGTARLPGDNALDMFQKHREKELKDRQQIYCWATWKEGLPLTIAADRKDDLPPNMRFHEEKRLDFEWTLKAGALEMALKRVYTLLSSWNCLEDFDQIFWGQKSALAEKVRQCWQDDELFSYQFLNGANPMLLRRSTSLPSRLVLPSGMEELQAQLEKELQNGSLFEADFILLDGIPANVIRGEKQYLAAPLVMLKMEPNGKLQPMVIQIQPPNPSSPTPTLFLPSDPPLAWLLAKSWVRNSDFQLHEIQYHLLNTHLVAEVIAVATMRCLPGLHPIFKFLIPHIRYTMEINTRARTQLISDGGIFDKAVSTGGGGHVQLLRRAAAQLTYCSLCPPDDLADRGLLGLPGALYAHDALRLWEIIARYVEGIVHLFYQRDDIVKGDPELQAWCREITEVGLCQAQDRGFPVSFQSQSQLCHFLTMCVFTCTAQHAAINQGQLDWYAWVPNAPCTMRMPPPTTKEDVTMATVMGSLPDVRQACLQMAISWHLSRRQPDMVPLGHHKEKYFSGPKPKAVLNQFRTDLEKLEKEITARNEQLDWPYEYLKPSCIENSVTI
#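 Purified human 12hLO at 150 nM in 25 mM Hepes, 0.01% Triton X-100, pH 7.0, preincubated 15 min at room temperature with compound. Reaction started with 40 uM arachidonic acid, 30 min at room temperature. Hydroperoxide measured by Fe-xylenol orange, 573/405 nm absorbance ratio.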
# ERG-DNA inh = inhibitors of human ERG Ets domain-DNA interaction | P11308 | fluorescence polarization, His-ERG Ets domain / labelled DNA | Potency, µM (top dose mostly 76.9 µM), without a hit: at the highest dose FP activity, negative = inhibition, actives largely listed as inhibitors | hit rate 0.028% among 370,000 | AID 624246; active = well fitted inhibition curve with a large enough effect in the polarisation, with a control signal flat; inconclusive = small, poorly fitted or top-dose-only effect, or effect the other way, or a change in a side signal; inactive = no such curve, though single readings can be large or run the other way; the % refers to the polarisation;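 note: polarization taken with two DNA probes labelled with fluorescein and Texas red; potency is the fitted concentration of half-maximal effect; % of control where 0% means no effect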
#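 His-tagged ERG Ets domain (1 uM in the protein solution; 300mM KCl, 50mM Tris-HCl, 1mM EDTA, 1mM DTT, pH 7.5) received compound, then a probe mix of 5 nM fluorescein-DNA and 100nM Texas-615-DNA. Fluorescence polarization was read for both dyes.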
# Nrf2 block = Nrf2 pathway inhibition; Potency, µM (series often up to 46 µM), for the others: top-dose activity change, negative = inhibition, hits mostly inhibitors; AID 504444; A549 ARE-Fluc reporter, luciferase luminescence, 18-24 h; hit rate 2.1% among 360,000; note: potency is the fitted concentration of half-maximal effect; % is set by controls: 0 for no effect and ±100 for the full control effect; nearly all actives have a fitted effect of over 60% in size
#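 Concentration-response testing used A549 ARE_Fluc cells at 5000 cells/well. Following an 18-24 h compound incubation, viability was read by fluorescence (Ex 405/Em 525) and luciferase output by luminescence.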
# LDHA inh = blocks human lactate dehydrogenase A; hit rate 0.15% among 480,000; purified LDHA, NADH/diaphorase-resazurin fluorescence; hits give low values; activity change, % (values are at about 110 or 230 µM); P00338; in the data active = activity change below about -30%; inconclusive = mostly about -25% to -30%;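 note: plate controls were DMSO wells for no effect and wells without enzyme for full effect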
#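 Enzyme activity of human lactate dehydrogenase 5 (2 nM; 0.06 mM NADH, 0.2 mM pyruvate, 5 min, RT) is measured via a resazurin/diaphorase fluorescence readout of residual NADH.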
# Nrf2 activator = activates Nrf2 signaling; AREc32 ARE-luciferase reporter (MCF7-derived line), luminescence, 24 h; Potency, µM (series often up to 46.1 µM), without a hit: at the highest dose activation, usual class: activators; hit rate 0.31% among 410,000; AID 624171; note: potency is the fitted concentration of half-maximal effect; % of control where 0% means no effect; nearly all actives have a fitted effect of over 65% in size
#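 For detection, Steady-Glo was added and plates sat 30 min at RT; before that, AREc32_Fluc cells grown overnight in OPTI-MEM/5% FBS had been treated with 23 nL compound for 24 hr at 37 deg C.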
# A549 tox = A549 cytotoxicity, counter-screen for Nrf2 inhibitors. hit rate 0.16% among 390,000. AID 504648. A549 ARE-Fluc cells, CellTiter-Fluor viability, 18-24 h. Potency, µM (highest dose often 46 µM), for the others: at the top dose activity change, negative = cytotoxicity, usual class: inhibitors; note: potency is the fitted concentration of half-maximal effect; % is set by controls: 0 for no effect and ±100 for the full control effect
#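 A549 ARE_Fluc cells in 5% FBS OPTI-MEM were exposed to compounds in concentration-response for 18-24 h at 37 deg C. Viability was read by CellTiter-Fluor fluorescence (Ex 405/Em 525) after 30 min, before the luciferase read.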
# Numbers without * were called inactive; i = inactive; ? = inconclusive; . = not tested or not shown; ! = not active in a repeat; [ ] = another dose, or the depositor's remark. Unless noted, calls come from the whole dose curve; as a rule, active = well fitted curve in the direction sought with a large enough effect; inconclusive = small, poorly fitted or top-dose-only effect, or another doubt; inactive = no such curve, though single readings can be large; an effect the other way counts as inactive or inconclusive.
SMILES,ALOX12 inh,ERG-DNA inh,Nrf2 block,LDHA inh,Nrf2 activator,A549 tox
CCn1c(C)nc2cc(C(=O)N/N=C(\C)c3ccc(OC)cc3O)ccc21,-1%,9%,23µM*,3,0%,-14%
O=C(CCN1CCN(CCO)CC1)Nc1ccc(C2CCCC2)cc1,45µM*,1%,0%,0,5%,-1%
CC(C)CCNC(=O)c1cccc(S(=O)(=O)N2CCc3ccccc32)c1,0%,-5%,-1%,-3,0%,2%
COC(=O)c1ccc(NC(=O)NCc2cccn2Cc2ccc(F)cc2)cc1,?,.,.,0,.,.
COc1ccccc1NC(=O)c1ccc(NC(=O)c2cc3c(s2)CCC3)cc1,-18%,-3%,23µM*,-14,2%,0%
CCN(CC(O)CON=C1c2ccccc2-c2ccccc21)S(=O)(=O)c1ccc(C)cc1 (stereo not given),-1%,4%,21µM*,-5,0%,?
COc1cccc(C=C(C#N)C(=O)c2ccccc2)c1,?,.,.,-4,0%,.
Cc1cc(/C=C/c2nc3c(ccc4ccccc43)s2)cc(C)c1O,6.3µM*,.,.,-2,.,.
COC(=O)C1=C(C)Nc2nnnn2C1c1cccnc1 (stereo not given),-6%,-1%,.,-5,0%,12%
CCCCn1cnc2c1c(=O)n(CC(=O)Nc1ccc3c(c1)OCCO3)c(=O)n2Cc1ccccc1,?,.,.,-2,.,.
CCc1ccc(O)c(OC)c1,4%[176 µM],.,.,.,.,.
Cc1ccc2oc(C(=O)NCCCOCC3CC3)cc(=O)c2c1,8%,.,.,-4,.,.
C[C@@H]1C(=O)O[C@H]2[C@H]1CC[C@@]1(C)Cc3sc(NCCc4ccccn4)nc3[C@@H](C)[C@H]21,49%[176 µM],.,.,.,.,.
O=C(CN1C(=O)c2ccccc2S1(=O)=O)c1ccc(Cl)cc1Cl,8.9µM*!,7%,12µM*,-4,-2%,6%
CC1CCC(NC(=O)Cc2coc(-c3ccccc3)n2)CC1 (stereo not given),-11%,.,.,4,.,.
CC(NC(=O)CN1CCN(S(=O)(=O)c2ccc(C(C)(C)C)cc2)CC1)c1cccs1 (stereo not given),?,.,.,4,.,.
CCOc1c(Cl)cc(/C=N/NC(N)=S)cc1OC,?,2%,21µM*,-5,6%,5%
C#CCNC(=O)CN1CCN(C(=O)C2CCCC2)CC1,-12%,.,.,7,.,.
OC(COc1ccc(OCC(O)CN2CCCCCC2)cc1)CN1CCCCCC1 (stereo not given),.,1%,.,-5,-1%,2.6µM*
O=C(Nc1cccc(S(=O)(=O)N2CCCCC2)c1)c1ccccc1NS(=O)(=O)c1ccc(F)cc1,-9%,9%,?,-1,0%,-11%
C=CCC[C@H](Cc1ccc(F)cc1)C(=O)OC[C@@H](C)NC(=O)[C@@H](CC=C)CC(=O)N[C@@H](CO)Cc1ccccc1,-58%,5%,-9%,-6,5%,-2%
O=C(O)c1ccccc1CSc1nc2ccccc2n1Cc1ccccc1C(=O)O,?,-3%,0%,-32*,0%,2%
FC(F)(F)c1ccc(=S)[nH]c1,5µM*,.,.,8,.,.
COc1cccc(C2C(C(=O)Nc3ccccc3)=C(C)Nc3nc(-c4ccccc4)nn32)c1OC (stereo not given),-11%,-1%,18µM*,3,-1%,-25%
CCOC(=O)C1=C(c2ccccc2)N=c2s/c(=C\c3cccc(O)c3)c(=O)n2C1c1cccs1 (stereo not given),?,.,26µM*,-4,-1%,?
SMILES,ALOX12 inh,ERG-DNA inh,Nrf2 block,LDHA inh,Nrf2 activator,A549 tox
COCCCn1c(-c2ccc(S(=O)(=O)N3CCOCC3)cc2)csc1=Nc1ccccc1,?,-1%,16µM*,-17,3%,1%
CCc1nc2c(cnn2-c2ccc(Cl)cc2)c(=O)n1-c1ccc(C)cc1,9%,.,.,4,.,.
CCOc1cc(/C=C2/C(=O)ON=C2C)ccc1OCc1ccccc1,?,1%,-7%,-6,0%,-4%
Cc1cc(C(=O)CN(C)Cc2ccc3c(c2)OCO3)c(C)n1C(C)C,?,.,.,4,.,.
COc1ccc(Br)cc1CN1CCCCCCC1,?,.,-5%,-30*,0%,7%
COc1ccc(Cn2c(-c3ccc(C)cc3)c[n+]3ccccc23)cc1,-3%,4%,0.73µM*,-10,3%,-16%
CCOc1cc(/C=C2/C(=O)ON=C2C)ccc1OCc1ccc(F)cc1,?,-2%,-21%,-8,2%,-19%
CC(CN1CCCCC1)NC(=O)c1scnc1-c1ccccc1 (stereo not given),5.6µM*,.,.,-5,-1%,.
Cc1sc(-c2nc(-c3cccc(Cl)c3)no2)cc1S(=O)(=O)N1CCC2(CC1)OCCO2,2%,.,.,5,.,.
CCOc1ccc(C(CN2CCOCC2)C(C)=O)cc1OC (stereo not given),32µM*,.,.,2,?,.
COc1ccc(N(C(=O)c2cc3ccccc3oc2=O)C2C=CS(=O)(=O)C2)cc1 (stereo not given),0%,6%,10%,-9,18µM*,2%
Cc1ccc(CN(Cc2cc3cc4c(cc3[nH]c2=O)OCCO4)Cc2nnnn2Cc2ccco2)cc1,-20%,-6%,26µM*,12,5%,?
Cc1cc(C)c2c(=O)cc(C(=O)Nc3ccc(S(=O)(=O)Nc4nccc(C)n4)cc3)oc2c1,-5%,.,.,4,.,.
C[C@H]1CN([C@@H](C)CO)C(=O)c2cccc(NC(=O)Nc3ccc(C(F)(F)F)cc3)c2O[C@@H]1CN(C)C(=O)Nc1ccc(F)cc1,?,-5%,16µM*,4,-6%,?
Cc1ccc(NC(=O)CN(C)S(=O)(=O)c2ccc3[nH]c(=O)oc3c2)c(C)c1,?,14%,10%,0,0%,1%
O=C(COc1ccc(S(=O)(=O)NC2CCCCC2)cc1)N1CCN(c2ccc(F)cc2)CC1,8%,3%,15µM*,-2,0%,1%
Cc1ccc2c(CC(=O)N(Cc3ccc(N(C)C)cc3)Cc3ccco3)coc2c1C,0%,4%,23µM*,5,4%,-5%
Cc1ncc(CO)c(/C=N/N=C/c2ccccc2O)c1O,10%,4%,-1%,-4,9%,0%
COC(=O)C1(NC(=O)COc2cc(Cl)ccc2Cl)CCCCCC1,-14%,.,.,-31*,.,.
Cc1c(Cl)cccc1NC(=O)N1CCCN(c2nc(-c3ccccc3)ns2)CC1,i,0%,21µM*,-3,2%,-2%
O=c1c2ccccc2c(C=NCc2ccccn2)c(O)n1-c1ccccc1,0%,-1%,-4%,-1,2%,-9%
CN1CCCN(C(=O)c2ccc(Cl)cc2)c2ccccc21,32µM*,.,.,.,.,.
O=C(NCCC(=O)N1CCCC1)c1cc2ccccc2oc1=O,9%,.,.,-12,.,.

# Bioassay records deposited in PubChem BioAssay by National Center for Advancing Translational Sciences (NCATS).
